# Source: PubChem BioAssay (National Center for Advancing Translational Sciences (NCATS))
# HT1080-NT tox – kills 2HG-producing HT-1080-NT fibrosarcoma cells | AID 686970 | HT-1080-NT fibrosarcoma viability, CellTiter-Glo ATP luminescence, 48 h | 360,000 tested, 1.6% active | Potency, µM (titrated, usually from 46.1 µM), for inactives: at the highest dose activity, negative = less viability, actives largely listed as cytotoxic;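 note: NT is the 2HG producing partner of a matched IDH1 knockdown line; potency is the fitted concentration of half-maximal effect; 0% = DMSO-treated cells and -100% = media-only wells without cells; nearly all actives have a fitted effect of over 55% in size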
#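 HT-1080-NT; 750 cells/well; 5% FBS RPMI; 48 h compound, 37 degrees C; CellTiter-Glo luminescence; curve fitting and curve-class assignment.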
# HT1080 IDH1KD tx – kills HT-1080 cells with IDH1 knockdown; Potency, µM (top dose mostly 46.1 µM), for inactives: at the top dose activity, negative = toxicity, actives largely listed as cytotoxic; HT-1080 IDH1 knockdown viability, ATP luminescence, 48 h; 360,000 tested, 2% active;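 note: potency is the fitted concentration of half-maximal effect; 0% = DMSO wells and -100% = cell-free medium wells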
#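 Luminescent ATP read-out (CellTiter-Glo, 10 min at room temperature) after 48 h compound exposure at 37 °C gave viability of IDH1-knockdown HT-1080 cells. Activity was normalised to DMSO and cell-free wells, then fitted as concentration-response curves.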
# ELG1 repair inh – blocks ELG1-dependent DNA repair in HEK293T cells; HEK293T ELG1-luciferase reporter, luminescence, 16 h; DNA damage induced by 5-fluorouridine; Potency, µM (highest dose often 46.1 µM), for the others: at the top dose activity change, negative = inhibition, actives largely listed as inhibitors; 330,000 tested, 2.3% active; note: potency is the fitted concentration of half-maximal effect; nearly all actives have a fitted effect of over 55% in size
#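 DMSO vehicle served as the neutral condition. Each well held 2,000 cells given 5-fluorouridine plus compound; after 16 hr at 37 °C/5% CO2, ONE-Glo was added and luciferase measured 30 min later.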
# IL1B secr inh – inflammasome signaling inhibition, IL-1 beta readout | activity change, % at 57.5 µM | 360,000 tested, 4.7% active | THP-1 LPS/ATP IL-1B secretion, AlphaLISA, 16 h; hits give low values | AID 743279; in the data active = activity change below about -50%; inconclusive = mostly about -30% to -49%
#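 THP-1 cells pretreated 1 hr with compounds (up to 57.5 uM final), then stimulated with LPS (250 ng/mL final) plus ATP (1.25 mM final); secreted IL-1B measured by AlphaLISA after 16 hr, decreased signal indicating inhibition.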
# DT40 TDP1 CPT – growth inhibition of DT40 Tdp1-/-;hTDP1 cells with camptothecin (screen for TDP1 inhibitors); chicken DT40 Tdp1-/-;hTDP1 cells + 20 nM CPT, ATP luminescence, 48 h; 420,000 tested, 12% active; Potency, µM (top dose mostly 46.2 µM), for the others: at the highest dose activity change, negative = growth inhibition, hits mostly inhibitors; AID 686979; note: potency is the fitted concentration of half-maximal effect; nearly all actives have a fitted effect of over 55% in size
#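 Cell growth measured by CellTiter-Glo luminescence after a minimum 48 h, 37 C compound exposure with 20 nM CPT in Tdp1-knockout DT40 cells stably expressing hTDP1, seeded 400/well; qHTS titration format.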
# TDP1 cell noCPT – qHTS for Inhibitors of human tyrosyl-DNA phosphodiesterase 1 (TDP1): qHTS in cells in absence of CPT. 420,000 tested, 15% active. AID 686978, 2013. DT40 Tdp1-/- hTDP1 cells, no CPT, ATP luminescence, 48 h. Potency, µM (series often up to 46.2 µM), without a hit: at the highest dose activity change, negative = growth inhibition, hits mostly inhibitors; note: potency is the fitted concentration of half-maximal effect; nearly all actives have a fitted effect of over 55% in size
#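 Seeded 400 DT40-hTDP1 cells/well (vehicle DMSO, no 20 nM CPT); pinned compounds; ≥48 hr at 37 °C; CellTiter-Glo luminescence as viability measure.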
# Starred values were filed as active, the others as inactive; ? = inconclusive; nt = no result given; [ ] = another dose, or the depositor's remark. Compounds with a hit are over-represented: about 19% of the library has one in this group of screens. Unless noted, calls come from the whole dose curve; as a rule, active = well fitted curve in the direction sought with a large enough effect; inconclusive = small, poorly fitted or top-dose-only effect, or another doubt; inactive = no such curve, though single readings can be large; an effect the other way counts as inactive or inconclusive. Unless noted, % is set by controls: 0 for no effect and ±100 for the full control effect.
SMILES,HT1080-NT tox,HT1080 IDH1KD tx,ELG1 repair inh,IL1B secr inh,DT40 TDP1 CPT,TDP1 cell noCPT
COc1ccc2cc3cc(C(=O)NCCCN4CCC(C)CC4)oc3nc2c1,-24.8%,-23.7%,?,-83.1*,?,2.59µM*
OC(COc1ccc(-c2ccccc2)cc1)CN1CCCCC1 (stereo unspecified),-8.7%,-14.7%,nt,-19.0,?,25.9µM*
CCc1nn(CC(=O)NCc2ccc(OC)c(OC)c2)c(=O)c2cc3sc(C)cc3n12,nt,nt,nt,nt,?,-1.7%
COc1ccc(Nc2c3c(nc4ccccc24)CCCC3)cc1OC,?,?,15.7%,-17.9,?,?
Cc1ccc(-n2c(=O)c3c(C)c(C(=O)N(C)C)sc3n(CC(=O)N(C)c3ccccc3)c2=O)cc1C,nt,nt,nt,nt,-26.7%,-26.2%
CCOC(=O)c1c(C)[nH]c(C(=O)COC(=O)[C@H](C)NC(=O)c2ccccc2Cl)c1C,10.3%,6.0%,?,14.5,-7.9%,-27.8%
COc1cc2c(NC3CCN(C(C)C)CC3)nc(N3CCCN(C)CC3)nc2cc1OCCCN(C)C,nt,nt,nt,nt,3.16µM*,6.31µM*
CCOC(=O)C1=C(C)NC(C)=C(C(=O)OCC)C1C,-7.9%,-27.6%,6.6%,-3.3,-28.6%,-50.6%
NC1(C(=O)O)CSSC1,?,?,nt,-77.2*,-117.9%,7.31µM*
COc1cccc(C(NC(C)=O)c2nc(-c3cccc(F)c3)cs2)c1 (stereo unspecified),-3.6%,9.4%,nt,-18.2,-24.8%,-2.5%
Cc1ccc(Nc2ncnc3c2cnn3C)cc1,15.6%,2.7%,?,1.7,-29.0%,?
COc1c(OC(C)=O)ccc(/C=C/c2ccc3cccc(OCc4ccccc4)c3n2)c1[N+](=O)[O-],?,?,?,-50.5*,14.6µM*,14.6µM*
CC(C)(C)N1C(=O)[C@H]2[C@@H](c3ccc(Br)cc3)N3C(=O)N(c4cccc(Cl)c4)C(=O)[C@@]3(Cc3ccccc3)[C@H]2C1=O,-2.7%,0.6%,-3.2%,-20.0,?,20.6µM*
Cn1c(=O)[nH]c(=O)c2c1nc(CN1CCN(c3ccccc3F)CC1)n2Cc1ccc(F)cc1,nt,nt,nt,nt,-25.4%,-26.7%
CCOc1ccc2nc(CN3CCN(Cc4ccccc4OCC)C(CCO)C3)ccc2c1 (stereo unspecified),-18.2%,?,-6.9%,-69.8*,23.1µM*,25.9µM*
COC(=O)c1c(C)sc(-c2c(-c3ccc(OC)c(F)c3)[nH]c3c2c(=O)n(C)c(=O)n3C)c1O,nt,nt,nt,nt,7.8%,6.1%
CN(C)S(=O)(=O)c1ccc(C(=O)N2CCC(c3nc4ccccc4o3)CC2)cc1,-4.8%,-9.9%,?,4.7,-29.4%,?
CCNC(=O)NC(=O)C(C)Sc1nc2ccccc2n1CC(C)C (stereo unspecified),-9.0%,-9.5%,-22.3%,5.9,18.4µM*,16.4µM*
